Screens as filed in PubChem BioAssay.
Sampled rows, rich in hits. Any-hit rate of the full collection: about 2.4%.
Pol kappa inh-1: DNA polymerase kappa (human) inhibition; Q9UBT6; purified Pol kappa, fluorescent DNA synthesis assay, 10 min; Potency, µM (top dose mostly 107 µM), for inactives: at the top dose activity, negative = inhibition, actives largely listed as inhibitors; hit rate 0.53% among 400,000; AID 588579; further: potency means the concentration at half of the fitted maximal effect; on the % scale 0 is the no-effect control and ±100 the full control effect
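Enzyme at 10 nM met test compounds for 15 min at room temperature. Substrate addition (50 nM final) began the reaction, which was monitored by fluorescence at 0 and 10 min.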
POLI inh: DNA polymerase iota (human) inhibition; Potency, µM (series often up to 115 µM), inactives show top-dose activity, negative = inhibition, most hits filed as inhibitors; Pol iota fluorescent replication assay, 10 min; Q9UNA4; hit rate 1% among 390,000; AID 588590; further: potency means the concentration at half of the fitted maximal effect
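Pol iota at 10 nM preincubated 15 min with compounds at room temperature; reaction started with fluorescent substrate, 50 nM final. Fluorescence read kinetically at 0 and 10 min; buffer-only wells as negative control.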
POLB inh: DNA polymerase beta (human) inhibition; P06746; Pol beta primer extension/strand displacement, fluorescence kinetic; Potency, µM (titrated, usually from 114 µM), without a hit: at the highest dose activity change, negative = inhibition, most hits filed as inhibitors; hit rate 1.3% among 340,000; AID 485314; further: potency means the concentration at half of the fitted maximal effect; on the % scale 0 is the no-effect control and ±100 the full control effect
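Kinetic readout of DNA synthesis with strand displacement by Pol beta. Compound and 10 nM enzyme sit 15 min at room temperature; 50 nM substrate starts the reaction, read immediately and at 10 min.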
TDP1 inh: TDP1 (human) enzyme inhibition; hit rate 0.28% among 350,000; recombinant TDP1, AlphaScreen DNA substrate cleavage; Q9NUW8; Potency, µM (series often up to 130 µM), for the others: top-dose activity change, negative = inhibition, most hits filed as inhibitors; further: potency means the concentration at half of the fitted maximal effect; on the % scale 0 is the no-effect control and ±100 the full control effect; nearly all actives have a fitted effect of over 40% in size
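Here, a 5' biotin and 3' phosphotyrosine-FITC DNA oligonucleotide reports Tdp1 activity: intact substrate bridges AlphaScreen beads, while cleavage leaves a 3' phosphate and drops signal. All incubations at room temperature.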
FEN1 inhibitor: human FEN1 inhibition; P39748; Recombinant FEN1 flap cleavage, fluorescence, 15 min; Potency, µM (top dose mostly 114 µM), for inactives: top-dose activity change, negative = inhibition, hits mostly inhibitors; hit rate 0.35% among 390,000; AID 588795; further: potency means the concentration at half of the fitted maximal effect; on the % scale 0 is the no-effect control and ±100 the full control effect; nearly all actives have a fitted effect of over 65% in size
Target sequence (P39748 whole entry, looked up): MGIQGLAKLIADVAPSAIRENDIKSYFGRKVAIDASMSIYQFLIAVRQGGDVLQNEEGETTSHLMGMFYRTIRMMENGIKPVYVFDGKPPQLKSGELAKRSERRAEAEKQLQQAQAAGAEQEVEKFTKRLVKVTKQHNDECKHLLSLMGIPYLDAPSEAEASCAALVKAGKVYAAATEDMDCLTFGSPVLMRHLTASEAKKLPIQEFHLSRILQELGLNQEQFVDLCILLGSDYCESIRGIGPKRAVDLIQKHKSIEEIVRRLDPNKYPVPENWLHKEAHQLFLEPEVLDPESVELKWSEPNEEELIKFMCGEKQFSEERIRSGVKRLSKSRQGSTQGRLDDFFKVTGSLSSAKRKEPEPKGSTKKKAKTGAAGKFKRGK
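FEN1 at 10 nM, compound pretreatment for 15 min (room temperature), 50 nM final substrate to initiate; endpoint reads at 0 and 15 min; DMSO-only plates used as vehicle background.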
Pol eta inh-1: DNA polymerase eta (human) inhibition; recombinant Pol eta, fluorescent DNA replication assay; hit rate 1.2% among 390,000; Potency, µM (titrated, usually from 114 µM), inactives show top-dose activity change, negative = inhibition, actives largely listed as inhibitors; AID 588591; Q9Y253; further: potency means the concentration at half of the fitted maximal effect; on the % scale 0 is the no-effect control and ±100 the full control effect
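Pol eta at 10 nM preincubated with compounds 15 min at room temperature; reaction started with fluorescent substrate (50 nM final) and read kinetically at 0 and 10 min.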
GALK inh confirm: confirmation of human galactokinase (GALK) inhibitors. shares compounds with Pol eta inh-1. purified GALK, Kinase-Glo ATP depletion luminescence. Potency, µM (top dose mostly 115 µM), inactives show top-dose activity, negative = inhibition, usual class: inhibitors. hit rate 70% among 150. AID 2015
Target sequence (P51570 whole entry, looked up): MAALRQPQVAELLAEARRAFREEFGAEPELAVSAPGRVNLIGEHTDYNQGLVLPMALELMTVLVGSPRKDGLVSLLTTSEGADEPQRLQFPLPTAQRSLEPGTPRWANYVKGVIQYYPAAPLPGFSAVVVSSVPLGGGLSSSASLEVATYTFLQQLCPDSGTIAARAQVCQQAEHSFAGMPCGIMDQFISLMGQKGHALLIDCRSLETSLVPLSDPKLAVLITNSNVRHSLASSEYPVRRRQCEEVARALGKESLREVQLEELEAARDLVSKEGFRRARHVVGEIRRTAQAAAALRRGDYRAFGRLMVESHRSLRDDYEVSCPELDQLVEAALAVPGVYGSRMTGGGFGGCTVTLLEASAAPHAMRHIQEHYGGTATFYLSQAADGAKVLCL
Redox cycling: redox cycling activity in phenol red-HRP assay; hit rate 40% among 150; Phenol red-HRP H2O2 redox cycling, absorbance 600 nm; shares compounds with Pol eta inh-1; AID 2035; Potency, µM (highest dose often 115 µM), for the others: at the highest dose activity change, negative = H2O2 signal, actives largely listed as inhibitors
HEK293 viability: reduces HEK-293 cell viability in GALK counter-screen; Potency, µM (highest dose often 46.1 µM), inactives show top-dose activity change, negative = cytotoxicity, most hits filed as inhibitors; shares compounds with Pol eta inh-1; AID 2547; HEK-293 viability, ATP luminescence (CellTiter-Glo), 24/48 h; hit rate 10% among 170; further: potency means the concentration at half of the fitted maximal effect; on the % scale 0 is the no-effect control and ±100 the full control effect
Pol kappa inh-2: Pol kappa (human) inhibition, cherry-pick confirmation; purified Pol-kappa, fluorescent strand-displacement substrate; hit rate 76% among 920; shares compounds with Pol eta inh-1; Potency, µM, usual class: inhibitors; AID 720501; further: potency means the concentration at half of the fitted maximal effect
Pol eta inh-2: Pol eta (human) inhibition, cherry-pick confirmation. shares compounds with Pol eta inh-1. Pol eta primer extension, TAMRA/BHQ fluorescence, 10 min. Potency, µM, most hits filed as inhibitors. hit rate 64% among 2,600; further: potency means the concentration at half of the fitted maximal effect
* = called active by the depositor; ? = inconclusive; · = no result shown; [ ] = dose if it differs, or a comment. The call rests on the fitted dose curve; in most records, active means well fitted curve in the direction sought with a large enough effect; inconclusive means small, poorly fitted or top-dose-only effect, or another doubt; inactive means no such curve, though single readings can be large; an effect the other way counts as inactive or inconclusive.

SMILES | Pol kappa inh-1 | POLI inh | POLB inh | TDP1 inh | FEN1 inhibitor | Pol eta inh-1 | Pol eta inh-2 | others
Cc1ccn2cc(CC(=O)O)nc2c1 | ? | ? | 13µM* | · | 6% | 14µM* | 67*
O=C1CSC(=S)N1/N=C/C=C/c1ccccc1 | ? | 20µM* | 28µM* | 8% | -10% | 14µM* | ?
COc1ccc(/C=C/C(=O)NC(=S)Nc2ccc(S(=O)(=O)Nc3ccc(OC)nn3)cc2)cc1 | -11% | -3% | 1% | 2% | -12% | 56µM* | ?
O=c1[nH]c(=O)n([C@H]2C[C@@H](O)[C@@H](CO)O2)cc1F | -2% | 0% | · | · | 7% | · | ·
N#Cc1ccc(CN2CCC3(CC2)CCN(C(=O)c2cc(C(F)(F)F)cc(C(F)(F)F)c2)CC3)cc1 | -12%[60.1 µM] | · | · | · | · | · | ·
COc1ccc2nc(NC(=O)c3cc(C)oc3C)sc2c1 | 4% | ? | 40% | -1% | -1% | -8% | ·
CN(C)CCOC(=O)[C@@H](c1ccccc1)C1(O)CCCC1 | 7%[19.4 µM] | · | · | 4% | · | · | ·
COc1ccc(-c2cn(CCCOCc3ccccc3)nn2)cc1 | 1% | 0% | 2% | · | -3% | -2% | ·
Cc1ccccc1N=C1Nc2ccc(Cl)cc2N[C@]12C[C@H]1CCCC(=O)N3CC[C@@H](C2)[C@@H]13 | 6% | 13% | · | · | ? | · | ·
C#CCNC(=O)C1=C[C@H](c2ccc3c(c2)OCO3)C[C@H](OCc2ccc(CO)cc2)O1 | 10% | 34% | 1% | 5% | 13% | -7% | ·
Cc1nc2ccccc2n2c(O)c(CC(=O)O)cc12 | ? | ? | ? | 0% | ? | 79µM* | ? | Pol kappa inh-2=67*
COc1cc(/C=C(/C#N)C(=O)Nc2ccccc2)c(Br)cc1OCc1ccc(C(=O)O)cc1 | -16% | ? | -14% | 4% | -19% | 79µM* | ?
COc1cccc(/C=N/n2c(-c3n[nH]c4c3CCC4)n[nH]c2=S)c1O | -13% | -9% | -18% | 11% | 3% | -15% | ·
COc1cc(NC(=O)CSc2nnc3c(n2)[nH]c2ccc(OC)cc23)cc(OC)c1 | -3% | 8% | · | · | 19% | · | ·
Cc1cc(=O)oc2c(CN3CCC(C)CC3)c(O)c(Cl)cc12 | ? | ? | 16µM* | ? | -13% | 13µM* | ?
CC(=O)c1ccc(OC(=O)C2CSC3(C)CCC(=O)N23)cc1 (stereo not given) | -35% | 18µM* | · | -11% | 41% | 8.9µM* | ?
O=C1C(Cl)=C(N2CCC(C(=O)O)CC2)C(=O)c2ccccc21 | -7% | ? | ? | -5% | -14% | 10µM* | · | GALK inh confirm=30µM*;Redox cycling=38µM*;HEK293 viability=-7%
Cc1ccc(-c2nn(-c3ccccc3)cc2/C=C2\SC(=S)N(CC(=O)O)C2=O)cc1 | -1% | ? | 5% | 2% | -18% | ? | · | GALK inh confirm=42µM*;Redox cycling=6%;HEK293 viability=-1%
COCCOC(=O)N1CCN(/[N+]([O-])=N/Oc2ccc([N+](=O)[O-])cc2[N+](=O)[O-])CC1 | 7% | -9% | · | · | -1% | · | ·
CCc1ccccc1NS(=O)(=O)c1ccc2[nH]cc(C(=O)NC3CCCC3)c(=O)c2c1 | -22% | ? | ? | -7% | -8% | ? | ·
CCN(CCCNC(=O)c1cc2c(Cl)nc3ccccc3c2s1)Cc1ccccc1 | -3% | 11% | 0% | 1% | ? | -15% | ·
O=C(O)c1cccc(-n2cccc2/C=C\[N+](=O)[O-])c1 | 50µM* | ? | ? | · | ? | 20µM* | 60*
Cn1c(=O)c2c(nc(N3CCOCC3)n2Cc2ccccc2F)n(C)c1=O | 11% | 21% | -1% | · | -3% | -22% | ·
COc1cc(C(=O)Nc2ccc3oc(-c4ccc(C)c(Br)c4)nc3c2)cc(OC)c1OC | 2% | 21% | -12% | 1%[12.3 µM] | 2% | -7% | ·
Cc1ccccc1Nc1nc(C#N)nc(NC2CCCC2)n1 | · | · | · | -4% | · | · | ·
SMILES | Pol kappa inh-1 | POLI inh | POLB inh | TDP1 inh | FEN1 inhibitor | Pol eta inh-1 | Pol eta inh-2 | others
Cc1c(C(=O)O)cccc1-c1ccc(/C=N/n2cnnc2)o1 | 89µM* | 35µM* | 25µM* | · | -14% | 20µM* | 48* | Pol kappa inh-2=15*
COc1ccc(OC)c(/C=N/NC(=O)c2[nH]ncc2Br)c1 | -3% | -7%[58.9 µM] | 37% | 3% | 3% | -20% | ·
CCCn1c2ccccc2c2cnn(CC(=O)N3CCN(c4ccccc4)CC3)c(=O)c21 | -13%[60.1 µM] | -18% | 12% | 1% | -18% | -19% | ·
Nc1cccc(S(=O)(=O)O)c1 | · | · | · | 15% | · | · | ·
O=C(NCCC1=CCCCC1)c1ccc2c(c1)N(Cc1ccc(F)cc1)C(=O)c1ccccc1S2(=O)=O | -16% | -6% | -21% | 8% | -16% | · | ·
COc1cc(/C=C2/C(=O)NN(c3ccc(Cl)c(Cl)c3)C2=O)cc([N+](=O)[O-])c1O | -86% | 18µM* | 20µM* | · | ? | 20µM* | 30* | GALK inh confirm=33µM*;Redox cycling=-3%;HEK293 viability=13%
Cc1ccc(S(=O)(=O)CCC(=O)OCC(=O)NCc2ccc(F)cc2)cc1 | · | · | · | · | · | -1% | ·
O=C(O)c1ccc(-n2c(-c3cc(-c4ccco4)[nH]n3)n[nH]c2=S)cc1 | ? | ? | ? | · | 3% | 10µM* | 30*
O=C(Nc1cccc(C(=O)OCc2cc(=O)n3c4c(sc3n2)CCCC4)c1)c1ccccc1 | -11%[60.1 µM] | 6% | 8% | 9% | 0% | -10% | ·
CC(C)S(=O)(=O)C1=NSC2=NC(=O)/C(=C\c3ccc(-c4cccc(C(=O)O)c4)o3)C(=N)N21 | 28µM* | 5.6µM* | 32µM* | 2% | 22µM* | 7.9µM* | 30* | Pol kappa inh-2=17*
